In the supplement of paper PMC7366291:
Counter-ions that a name gives are not always drawn. ± gives the standard deviation.

Each molecule was assayed on Danio rerio Tg(wt1b:EGFP) embryo, pronephros (assay: glomerular separation, fold change vs DMSO control; higher = glomeruli further apart (abnormal)). Settings: 25 µM; exposure: 24-48 hpf.
Outline: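 Using a Fiji macro, distances and angles were calculated from 16 reference points set by hand on maximum projections of pronephroi imaged dorsally (470 nm, 10 z-slices) in agarose-filled 96-well plates. The dechorionated Tg(wt1b:EGFP) zebrafish embryos had received 25 μM compound in 0.5% DMSO in HEPES-buffered E3 with 0.003% PTU from 24 to 48 hpf at 28.5°C. Values more than 2 SD from a feature's mean were excluded. Each feature appears as a fold change over the mean of DMSO-treated embryos from the same day.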
`Oc1ncnc2[nH]ncc12` [Allopurinol] was tested, and the glomerular separation was 0.837 ± 0.22. `CN1CCC(=C2c3ccccc3CCc3cccnc32)CC1` [Azatadine maleate] gave a glomerular separation of 1.11 ± 0.32. Work on `CC(C)(C)NC(=O)[C@@H]1C[C@@H]2CCCC[C@@H]2CN1C[C@@H](O)[C@H](Cc1ccccc1)NC(=O)[C@H](CC(N)=O)NC(=O)c1ccc2ccccc2n1` [Saquinavir mesylate] yielded a glomerular separation of 1.08 ± 0.35. In the case of `NC[C@H]1O[C@H](O[C@H]2[C@H](O[C@@H]3O[C@H](CO)[C@@H](O)[C@H]3O)[C@@H](O)[C@H](N)C[C@@H]2N)[C@H](N)[C@@H](O)[C@@H]1O` [Ribostamycin sulfate salt], the glomerular separation is reported as 0.722 ± 0.22. With `Cc1cc(CC(=O)O)n(C)c1C(=O)c1ccc(Cl)cc1` [Zomepirac sodium salt] the glomerular separation was 0.83 ± 0.4. In the case of `CCSc1ccc2c(c1)N(CCCN1CCN(C)CC1)c1ccccc1S2` [Thiethylperazine dimalate], the glomerular separation is reported as 0.677 ± 0.22. `CCCc1nc2c(C)cc(-c3nc4ccccc4n3C)cc2n1Cc1ccc(-c2ccccc2C(=O)O)cc1` [Telmisartan] showed a glomerular separation of 1.22 ± 0.41. In the case of `CNCCc1ccccn1` [Betahistine mesylate], the glomerular separation is reported as 0.815 ± 0.39. Work on `CCOC(=O)[C@H](CCc1ccccc1)N[C@@H](C)C(=O)N1[C@H](C(=O)O)C[C@@H]2CCC[C@@H]21` [Ramipril] yielded a glomerular separation of 0.977 ± 0.26. `CC[N+](C)(C)Cc1ccccc1Br` [Bretylium tosylate] showed a glomerular separation of 0.631 ± 0.23. `Cc1ccc(C(=O)c2ccc(CC(=O)O)n2C)cc1` [Tolmetin sodium salt dihydrate] was tested, and the glomerular separation was 1.55 ± 0.69. In the case of `CN(c1nccc(=O)[nH]1)C1CCN(c2nc3ccccc3n2Cc2ccc(F)cc2)CC1` [Mizolastine], the glomerular separation is reported as 1.05 ± 0.25. `COc1ccc(C(=O)NCc2ccc(OCCN(C)C)cc2)cc1OC` [Itopride] was tested, and the glomerular separation was 1.05 ± 0.44. For `NC[C@@H]1O[C@H](O[C@H]2[C@@H](O)[C@H](O[C@@H]3[C@@H](O)[C@H](N)C[C@H](N)[C@H]3O[C@H]3O[C@H](CO)[C@@H](O)[C@H](O)[C@H]3N)O[C@@H]2CO)[C@H](N)[C@@H](O)[C@@H]1O` [Paromomycin sulfate], the glomerular separation was 0.691 ± 0.18. With `O=P(O)(O)C(O)(Cn1ccnc1)P(=O)(O)O` [Zoledronic acid hydrate] the glomerular separation was 1.2 ± 0.37. With `CC12CC3CC(C)(C1)CC(N)(C3)C2` [Memantine Hydrochloride] the glomerular separation was 1 ± 0.34. With `Cc1ccccc1OCC(O)CO` (configuration not stated) [Mephenesin] the glomerular separation was 1.06 ± 0.57. `COc1cc(N)c(Cl)cc1C(=O)NC1CCN(Cc2ccccc2)CC1` [Clebopride maleate] was tested, and the glomerular separation was 0.962 ± 0.3. For `N=C(N)NC(=O)c1nc(Cl)c(N)nc1N` [Amiloride hydrochloride dihydrate], the glomerular separation was 0.835 ± 0.27. `CN(C)C(=O)C(CCN1CCC(O)(c2ccc(Cl)cc2)CC1)(c1ccccc1)c1ccccc1` [Loperamide hydrochloride] gave a glomerular separation of 1.07 ± 0.32. In the case of `CNCCCC12CCC(c3ccccc31)c1ccccc12` [Maprotiline hydrochloride], the glomerular separation is reported as 1.28 ± 0.49. With `CCCCOc1ccc(C(=O)CCN2CCCCC2)cc1` [Dyclonine hydrochloride] the glomerular separation was 0.982 ± 0.26. Molecule `Cn1c(=O)c2c(ncn2CCO)n(C)c1=O` [Etofylline] has a glomerular separation of 0.926 ± 0.37. Work on `Nc1ccc(C(=O)NCC(=O)O)cc1` [Aminohippuric acid] yielded a glomerular separation of 0.88 ± 0.41. In the case of `CCCc1cc(C(N)=S)ccn1` [Prothionamide], the glomerular separation is reported as 0.957 ± 0.36. `O=C1[C@H]2CCCC[C@H]2C(=O)N1CCCCN1CCN(c2nsc3ccccc23)CC1` [Perospirone] showed a glomerular separation of 1.25 ± 0.36. `Nc1ccc(S(=O)(=O)NC(=O)c2ccccc2)cc1` [Sulfabenzamide] showed a glomerular separation of 1.2 ± 0.49.
